Source: PubChem BioAssay (NCI)
This is part of a sample that, as a whole, favours compounds with a hit. Of some 79,000 tested, about 15% had one in any assay. Activity calls are given as the source filed them. Cut-off read from the data, not from the text of the source: active = growth inhibition above about 70%; inactive = the rest.

Key:
[1] = NCI Yeast Anticancer Drug Screen. Data for the rad50 strain (AID 155);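 note: 0% = growth of vehicle-only cultures of the same strain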; conditions: S. cerevisiae rad50 strain growth inhibition, hits give high values
In short: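 Readout: growth inhibition relative to vehicle-treated cultures. Compound exposure was carried out in a genetically defined yeast strain deficient in DNA damage repair.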

[2] = NCI Yeast Anticancer Drug Screen. Data for the mec2-1 strain (AID 157); conditions: S. cerevisiae mec2-1 strain, hits give high values
In short: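 Each compound was tested on mec2-1 yeast, a strain altered in DNA damage repair or cell cycle control. Growth inhibition is reported relative to vehicle.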

[3] = NCI Yeast Anticancer Drug Screen. Data for the sgs1 mgt1 strain (AID 161);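 note: 0% = growth of cultures given vehicle only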; conditions: S. cerevisiae sgs1 mgt1 strain, hits give high values
In short: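 Read-out: growth inhibition vs vehicle controls. Cells: mutant yeast strain deficient in DNA damage repair.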

[4] = NCI Yeast Anticancer Drug Screen. Data for the cln2 rad14 strain (AID 165);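 note: 0% = growth equal to vehicle treated cultures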; conditions: S. cerevisiae cln2 rad14 strain, hits give high values
In short: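 Test compounds were added to cln2 rad14 yeast cultures; inhibition of growth was then determined by comparison with vehicle treatment.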

[5] = NCI Yeast Anticancer Drug Screen. Data for the bub3 strain (AID 167); conditions: S. cerevisiae bub3 mutant strain, hits give high values
In short: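 Readout: yeast growth inhibition, expressed relative to vehicle-only wells. The test organism is a mutant strain from a panel with lesions in DNA repair or checkpoint genes.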

[6] = NCI Yeast Anticancer Drug Screen. Data for the mlh1 rad18 strain (AID 175); conditions: S. cerevisiae mlh1 rad18 strain growth inhibition, hits give high values
In short: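 Inhibition values reflect reduced growth of mutant yeast versus vehicle-treated controls following compound exposure; the mutations affect DNA damage repair.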

[7] = at 5.0 µM (retest, dose inferred, filed as 0.5)
[8] = at 50.0 µM (retest, dose inferred, filed as 5.0)

Measured: growth inhibition

COc1ccc(/C=C/C(C)=N/NC(=S)NCC(C)C)cc1
inactive: [1]; [7] -9% | [1]; [8] 55% | [1]; at 50.0 µM 15.8% | [2]; [7] -12% | [2]; [8] 47% | [2]; at 50.0 µM 45% | [3]; [7] -2% | [4]; [7] -17% | [4]; [8] 48% | [4]; at 50.0 µM 18.4% | [5]; [7] -6% | [5]; [8] 57% | [6]; [7] 3% | [6]; [8] 61% | [6]; at 50.0 µM 52.5%
active: [3]; [8] 71% | [3]; at 50.0 µM 75.2% | [5]; at 50.0 µM 88.8%

CN1C(=O)C(Cl)(C(Cl)(Cl)S(=O)(=O)O)C(=O)c2ccccc21 (centres undefined)
active: [1]; [8] 95% | [2]; [8] 99% | [3]; [8] 98% | [4]; [8] 96% | [5]; [8] 97% | [6]; [8] 97%
inactive: [1]; [7] -3% | [1]; at 50.0 µM 42% | [2]; [7] 1% | [2]; at 50.0 µM 18.3% | [3]; [7] 1% | [3]; at 50.0 µM -8.1% | [4]; [7] 3% | [4]; at 50.0 µM 34.5% | [5]; [7] 0% | [5]; at 50.0 µM 4.2% | [6]; [7] -1% | [6]; at 50.0 µM 27.5%

C/C(C=C(C#N)C#N)=C\c1ccc([N+](=O)[O-])cc1
inactive: [1]; [7] -9% | [1]; [8] 67% | [2]; [7] -16% | [2]; [8] 67% | [3]; [7] -1% | [3]; [8] 40% | [3]; at 50.0 µM 64.8% | [4]; [7] 36% | [4]; [8] 60% | [4]; at 50.0 µM 55.5% | [5]; [7] 15% | [5]; at 50.0 µM 64.8% | [6]; [7] -3% | [6]; at 50.0 µM 67.3%
active: [1]; at 50.0 µM 78.2% | [2]; at 50.0 µM 70.4% | [5]; [8] 81% | [6]; [8] 89%

CCN(CC)CC(O)c1ccc(/C=C/c2ccc(Cl)cc2)cc1 (centres undefined)
active: [1]; [8] 95% | [1]; at 50.0 µM 98.1% | [2]; [8] 97% | [2]; at 50.0 µM 98% | [3]; [8] 98% | [4]; [8] 97% | [4]; at 50.0 µM 98.7% | [5]; [8] 96% | [5]; at 50.0 µM 98.6% | [6]; [8] 97% | [6]; at 50.0 µM 98.4%
inactive: [1]; [7] 12% | [2]; [7] 6% | [3]; [7] 8% | [3]; at 50.0 µM 58.5% | [4]; [7] 12% | [5]; [7] 17% | [6]; [7] 15%

Cc1cccc2c(=O)c3ccccc3oc12
inactive: [1]; [7] 5% | [1]; [8] 42% | [1]; at 50.0 µM 47.5% | [2]; [7] 2% | [2]; [8] 11% | [2]; at 50.0 µM 17.2% | [3]; [7] -1% | [3]; [8] 18% | [3]; at 50.0 µM 15.4% | [4]; [7] 12% | [4]; [8] -1% | [4]; at 50.0 µM -63.5% | [5]; [7] 9% | [5]; [8] 19% | [5]; at 50.0 µM 14.5% | [6]; [7] 9% | [6]; [8] 11% | [6]; at 50.0 µM 3.5%

CCCC(C(=O)OCCN1CCCC1(C)C)C1CCCC1 (centres undefined)
active: [4]; at 50.0 µM 70.7%
inactive: [1]; [7] 17% | [1]; [8] 38% | [1]; at 50.0 µM 41% | [2]; [7] 10% | [2]; [8] 46% | [2]; at 50.0 µM 39% | [3]; [7] 24% | [3]; [8] 58% | [3]; at 50.0 µM 48% | [4]; [7] 29% | [4]; [8] 58% | [5]; [7] 45% | [5]; [8] 62% | [5]; at 50.0 µM 36.5% | [6]; [7] 36% | [6]; [8] 68% | [6]; at 50.0 µM 40%

CC/C(Cl)=N\OC(=O)Nc1ccc(F)c(Cl)c1
active: [1]; [8] 98% | [2]; [8] 96% | [2]; at 50.0 µM 84.4% | [3]; [8] 99% | [3]; at 50.0 µM 83.7% | [4]; [8] 75% | [5]; [8] 92% | [5]; at 50.0 µM 78.2% | [6]; [8] 94%
inactive: [1]; [7] -8% | [1]; at 50.0 µM 58.5% | [2]; [7] 5% | [3]; [7] 36% | [4]; [7] 31% | [4]; at 50.0 µM 51% | [5]; [7] 5% | [6]; [7] -8% | [6]; at 50.0 µM 69.3%

O=C(O)c1ccc(C(=O)c2ccccc2C(=O)O)cc1
inactive: [1]; [7] -3% | [1]; [8] -4% | [2]; [7] -5% | [2]; [8] -2% | [3]; [7] -1% | [3]; [8] -1% | [4]; [7] -2% | [4]; [8] -7% | [5]; [7] 0% | [5]; [8] -1% | [6]; [7] 1% | [6]; [8] 0%
active: [1]; at 50.0 µM 99.3% | [2]; at 50.0 µM 99.7% | [3]; at 50.0 µM 99.4% | [4]; at 50.0 µM 98.5% | [5]; at 50.0 µM 99.7% | [6]; at 50.0 µM 99.3%
